Test results taken from ChEMBL document CHEMBL1201862, “PubChem BioAssay data set” (2004).
Among all 340,000 compounds or so, about 12,000 (3.5%) were called active. Another 18% or so got no clear call; they are omitted. The calls are words filed in the database; no cut-off is given here. Shown is part of a subset that was picked to be rich in actives.

Experiment: qHTS Assay for Inhibitors of Hepatitis C Virus (HCV).
Type: functional
Conditions: read-out: Potency

For `O=C(O)c1cc(O)c2c(c1)[C@@H]([C@H]1c3cc(C(=O)O)cc(O)c3C(=O)c3c(O[C@@H]4O[C@H](CO)[C@@H](O)[C@H](O)[C@H]4O)cccc31)c1cccc(OC3O[C@H](CO)[C@@H](O)[C@H](O)[C@H]3O)c1C2=O` (stereo partly specified), which AC50 is on record?
The AC50 was 79.4 µM (active).

For `Cl.N[C@@H](CCC(=O)O)C(=O)O` [GLUTAMIC ACID HYDROCHLORIDE], which AC50 is on record?
The AC50 was 1.12 µM (active).

With `COc1ccc([C@@]23Oc4cc(OC)cc(OC)c4[C@]2(O)[C@H](O)[C@H](C(=O)N(C)C)[C@H]3c2ccccc2)cc1` [ROCAGLAMIDE] as the compound, how does the AC50 read?
The AC50 was 100 µM (active).

Which AC50 does the source give for `CO[C@H]1/C=C\O[C@@]2(C)Oc3c(C)c(O)c4c(O)c(c5c(c4c3C2=O)=NC2(CCN(CC(C)C)CC2)N=5)NC(=O)/C(C)=C\C=C/[C@H](C)[C@H](O)[C@@H](C)[C@@H](O)[C@@H](C)[C@H](OC(C)=O)[C@@H]1C` here?
The AC50 was 158 µM (active).

With `[N-]=[N+]=NC[C@H](Cc1ccccc1)N1CC[C@@H](OCc2ccccc2)CCC1=O` as the compound, how does the AC50 read?
The AC50 was 100 µM (active).

With `C#CC(=O)N(c1cc(OC)ccc1OC)C(C(=O)NC1CCCC1)c1cccs1` (stereo unspecified) as the compound, how does the AC50 read?
Its AC50 is 112 µM (active).
